# FEN1 inhibitor – qHTS Assay for the Inhibitors of Human Flap endonuclease 1 (FEN1) | hit rate 0.35% among 390,000 | Potency, µM (doses to about 114 µM), inactives show top-dose activity change, negative = inhibition, most hits filed as inhibitors | Recombinant FEN1 flap cleavage, fluorescence, 15 min; also: % is scaled to controls: 0 for no effect and ±100 for the full control effect; nearly all actives have a fitted effect of over 65% in size
#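 Concentration–response screening of FEN1 (10 nM): 15 min compound preincubation at room temperature, reaction started with 50 nM substrate and read at 0 and 15 min. Corrected, normalized data were fitted by a four-parameter Hill equation.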
# Pol beta inh – qHTS Assay for Inhibitors of DNA Polymerase Beta; hit rate 1.3% among 340,000; P06746; Potency, µM (series often up to 114 µM), inactives show at the highest dose activity change, negative = inhibition, hits mostly inhibitors; Pol beta primer extension/strand displacement, fluorescence kinetic; also: % is scaled to controls: 0 for no effect and ±100 for the full control effect
#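 Pol beta (10 nM) and compounds were preincubated 15 min at room temperature, then 50 nM substrate (final) started primer extension/strand displacement. Reads were taken at 0 and 10 min; concentration-response data were fitted to a four-parameter Hill equation.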
# POLI inh – qHTS for Inhibitors of Polymerase Iota. DNA polymerase iota (Homo sapiens), Q9UNA4. Pol iota fluorescent replication assay, 10 min. Potency, µM (titrated, usually from 115 µM), for the others: at the highest dose activity, negative = inhibition, hits mostly inhibitors. hit rate 1% among 390,000
#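 Fluorescent replication assay read twice, at 0 min and 10 min after adding 50 nM (final) substrate. Enzyme (10 nM) and compounds were first incubated 15 min at room temperature; enzyme-free buffer wells were negative controls.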
# POLH inh – qHTS for Inhibitors of Polymerase Eta. DNA polymerase eta (Homo sapiens), Q9Y253. recombinant Pol eta, fluorescent DNA replication assay. Potency, µM (top dose mostly 114 µM), without a hit: at the highest dose activity change, negative = inhibition, hits mostly inhibitors. hit rate 1.2% among 390,000. AID 588591, 2011; also: % is scaled to controls: 0 for no effect and ±100 for the full control effect
#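 Fluorescent replication assay: 50 nM final substrate added after a 15 min room-temperature compound preincubation with 10 nM enzyme. Signal taken at 0 min and again at 10 min.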
# Pol kappa inh – qHTS for Inhibitors of Polymerase Kappa | AID 588579, 2011 | DNA polymerase kappa (Homo sapiens), Q9UBT6 | purified Pol kappa, fluorescent DNA synthesis assay, 10 min | Potency, µM (top dose mostly 107 µM), without a hit: at the highest dose activity, negative = inhibition, hits mostly inhibitors | hit rate 0.53% among 400,000; also: % is scaled to controls: 0 for no effect and ±100 for the full control effect
#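 First, compounds were pin-transferred onto 10 nM Pol kappa. After 15 min at room temperature, substrate was added to 50 nM final. Fluorescence was then measured kinetically at 0 and 10 min.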
# TDP1 block – qHTS Assay for Inhibitors of Tyrosyl-DNA Phosphodiesterase (TDP1); recombinant TDP1, AlphaScreen DNA substrate cleavage; Potency, µM (top dose mostly 130 µM), for inactives: at the top dose activity change, negative = inhibition, usual class: inhibitors; hit rate 0.28% among 350,000; Tyrosyl-DNA phosphodiesterase 1 (Homo sapiens), Q9NUW8; also: % is scaled to controls: 0 for no effect and ±100 for the full control effect; nearly all actives have a fitted effect of over 40% in size
#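 Tdp1 1 nM final; 15 min RT w/ cpd; substrate 15 nM, 5 min; beads 10 ug/ml, 10 min; AlphaScreen read. Neg ctrl: no enzyme.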
# TbPGK inh – qHTS for inhibitors of Phosphogylcerate Kinase: Hit Validation Screen | shares compounds with Pol kappa inh | TbPGK coupled GAPDH assay, Kinase-Glo luminescence | Potency, µM (doses to about 57.5 µM), for inactives: at the highest dose activity change, negative = inhibition, actives largely listed as inhibitors | hit rate 79% among 500; also: % is scaled to controls: 0 for no effect and ±100 for the full control effect; nearly all actives have a fitted effect of over 65% in size
# Target sequence (P07378 whole entry, looked up): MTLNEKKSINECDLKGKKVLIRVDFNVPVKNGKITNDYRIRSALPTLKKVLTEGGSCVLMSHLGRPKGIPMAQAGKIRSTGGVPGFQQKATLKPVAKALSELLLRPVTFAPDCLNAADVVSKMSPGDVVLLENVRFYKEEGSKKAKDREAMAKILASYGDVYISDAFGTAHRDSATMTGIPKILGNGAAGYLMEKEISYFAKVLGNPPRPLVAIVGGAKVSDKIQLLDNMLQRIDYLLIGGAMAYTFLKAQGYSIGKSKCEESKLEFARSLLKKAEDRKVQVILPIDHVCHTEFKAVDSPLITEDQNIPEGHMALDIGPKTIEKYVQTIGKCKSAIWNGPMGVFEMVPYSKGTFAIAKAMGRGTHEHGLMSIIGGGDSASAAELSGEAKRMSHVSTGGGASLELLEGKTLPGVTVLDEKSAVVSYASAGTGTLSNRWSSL
# POLI cherry-pick – qHTS for Inhibitors of Polymerase Iota: Confirmatory Assay for Cherry-picked Compounds. hit rate 77% among 1,500. Pol iota primer extension, TAMRA/BHQ fluorescence. AID 720496, 2013. Potency, µM, usual class: inhibitors. shares compounds with Pol kappa inh
# Numbers without * were called inactive; ? = inconclusive; . = no result shown; [ ] = remark or other dose. Sampled rows, rich in hits. Any-hit rate of the full collection: about 2.4%. Calls follow the shape of the dose curve; as a rule, active = well fitted curve in the direction sought with a large enough effect; inconclusive = small, poorly fitted or top-dose-only effect, or another doubt; inactive = no such curve, though single readings can be large; an effect the other way counts as inactive or inconclusive. Potency is read from the fitted curve at half-maximal effect.
SMILES,FEN1 inhibitor,Pol beta inh,POLI inh,POLH inh,Pol kappa inh,TDP1 block,TbPGK inh,others
COc1ccc(C(=O)O/N=C(\N)c2ccccc2)cc1,2%,3%,51%,-16%,-3%,.,8.2µM*,
COc1ccc(N(CC(=O)Nc2cc(Cl)ccc2C)S(=O)(=O)c2c(C)n[nH]c2C)cc1,-5%,8%,-1%,-16%,12%,5%,.,
CCCCCC(=O)Nc1cc(S(=O)(=O)O)cc2cc(S(=O)(=O)O)cc(O)c12,10µM*,.,1µM*,-99%,1.4µM*,.,0.23µM*,
Cc1cnc(/C=C/c2ccc(N(C)C)cc2)cn1,?,.,2%,.,0%,.,.,
COC(=O)C[C@H]1c2ccccc2S(=O)(=O)N1c1cccc(OC)c1,0%,.,25%,-14%,8%,.,.,
CN(C)c1nc(Nc2ccc(F)cc2)nc(Oc2ccc(F)cc2)n1,-15%,8%,1%,-9%,-10%,.,.,
N/C(=N\OC(=O)c1ccc2ccccc2c1)c1ccccn1,-4%,1%,11%,-13%,5%,4%,?,
O=C(OCC#CCSc1nnc(-c2cccc3ccccc23)o1)c1cc(F)c(F)c(F)c1,.,.,.,.,.,-7%,.,
COc1ccc(/C=N\NC(=O)c2c(C)nc3ccc(Br)cn23)cc1,2%,?,?,?,-33%,5%,.,POLI cherry-pick=?
O=C(Nc1ccc(OC(F)F)cc1)c1nc(S(=O)(=O)Cc2ccccc2F)ncc1Cl,-16%,.,9%,.,-6%,.,.,
CN(C)c1ccc(/C=C/C(=O)c2ccccc2)cc1[N+](=O)[O-],-12%,-28%,-1%,-13%,-17%,-3%,.,
C/C=C(\NNC(C)=O)c1ccc(O)cc1,-8%,.,1%,.,-2%,.,.,
O=C(CNC(=O)c1ccc(S(=O)(=O)N2CCCCC2)cc1)N/N=C/c1ccco1,-8%,3%,?,-4%,-9%,7%,.,POLI cherry-pick=12*
Cc1cccc(N2CCN(C(=O)Cn3nc(C)n4cccc4c3=O)CC2C)c1 (stereo not given),9%,1%,11%,-23%,-8%,9%,.,
COc1ccc(-c2cc3c(nn2)-c2ccccc2C3=O)cc1,1%,37%,187%,-21%,-3%,0%,4.6µM*,
Cc1ccc(S(=O)(=O)/N=C2\C=C(NS(=O)(=O)c3ccccc3)C(=O)c3ccccc32)c(C)c1,-2%,.,?,-3%,-9%,.,.,
O=C(COC(=O)c1ccccc1[N+](=O)[O-])c1ccc2c(c1)OCO2,-6%,.,41%,?,-10%,1%,9.2µM*,
Cc1nnc(NCc2ccc(Cl)cc2)c2c1nnn2Cc1ccc(F)cc1,-6%,14%,5%,-23%,-4%,7%,.,
CCOC(=O)C1=C(C)NC2=C(C(=O)C(C(=O)OCC)C(c3ccco3)C2)C1c1ccccc1C (stereo not given),-6%,.,?,.,-20%,.,.,
O=C(Nc1cccc(-c2nc3ccccc3s2)c1)c1cc(=O)c2ccccc2o1,15%,?,34%,?,-12%,-2%,.,POLI cherry-pick=?
COc1ccc(C(=O)O/N=C(/C)c2cccs2)cc1,-5%,14%,3%,-10%,-3%,1%,5.8µM*,
O=[N+]([O-])c1ccc2nc(-c3ccc(Cl)cc3)n(OCc3ccccc3)c2c1,8%,20%,17%,-11%,-4%,2%,.,
CN(C)c1ccc(Nc2nc(N)c3ccccc3n2)cc1,-6%,-3%,6%,-8%,-28%,.,13µM*,
CCOc1ccccc1NC(=O)C(c1ccccc1)N1Cc2ccccc2C1=O (stereo not given),-19%,-2%,6%,-3%,-1%,1%,.,
O=C(Nc1nc2ccccc2s1)c1cnccn1,7%,66%,19%,5%,-5%[60.1 µM],-1%,.,
SMILES,FEN1 inhibitor,Pol beta inh,POLI inh,POLH inh,Pol kappa inh,TDP1 block,TbPGK inh,others
O=C(CNC(=O)c1ccc(Br)cc1)N=Nc1c(O)[nH]c2ccc([N+](=O)[O-])cc12,6%,?,?,-17%,-13%,0%,.,
Cn1c(N=Nc2ccccc2)nc2ccccc21,-14%,-29%,14%,-6%,-9%,5%,13µM*,
COc1cc2ncnc(N3CCN(C(=O)Nc4ccc(Oc5ccccc5)cc4)CC3)c2cc1OC,-1%,.,16%,.,-18%,.,.,
CCCCNS(=O)(=O)c1ccc2nc(NC(=O)c3cccnc3)sc2c1,-10%,-18%,14%,50µM*,-7%[60.1 µM],0%,?,
CCCCNc1cc(NC2CCCCC2)c2c3c(onc13)-c1ccccc1C2=O,4%,?,?,71µM*,-7%,12%,.,POLI cherry-pick=60*
Cc1ccc(Cl)cc1NC(=O)Nc1cn(CC(C)C)c(=O)c2ccccc12,8%,7%,?,22µM*,-22%,0%,3%,
COc1ccc(C(=O)N2CCC3(CC2)CN(c2ccccn2)C3)cc1,.,.,.,.,-12%[60.1 µM],.,.,
C/C(=N\NC(=O)c1ccccc1NC(=O)c1ccc(Cl)cc1)c1ccncc1,-2%,4%,50%,-17%,-2%,2%,6.5µM*,
O=S(=O)(Nc1cc(O)cc2cccnc12)c1ccc(Cl)s1,.,.,.,.,.,23%,.,
Cc1cc(C)c2c(n1)sc1c(O)cc(=O)[nH]c12,?,?,?,79µM*,79µM*,22µM*,.,POLI cherry-pick=47*
CN(C)/[N+]([O-])=N/Oc1cc(F)c([N+](=O)[O-])cc1[N+](=O)[O-],?,.,?,.,-19%,.,.,
CC(C)C[C@@H](CC(=O)N[C@@H](CCCN)CC(=O)N[C@@H]1CCCC[C@H]1C(=O)N[C@H](CC(=O)N[C@@H](CCC(=O)O)CC(=O)O)Cc1c[nH]c2ccccc12)NC(=O)[C@@H]1CCCC[C@H]1N,.,.,.,.,.,2%,.,
O=C(/C=C/c1ccco1)N1CCc2ccccc21,2%,?,-27%,-7%,0%,3%,16µM*,
[O-][n+]1ccccc1SSc1cccc[n+]1[O-],.,.,.,.,2%[60.1 µM],11%,.,
O=C(O)c1cc(O)c2c(c1)[C@H]([C@H]1c3cc(C(=O)O)cc(O)c3C(=O)c3c(O[C@@H]4O[C@H](CO)[C@@H](O)[C@H](O)[C@H]4O)cccc31)c1cccc(OC3O[C@H](CO)[C@@H](O)[C@H](O)[C@H]3O)c1C2=O (stereo not given in full),1.3µM*,.,-83%,-99%,0.71µM*,.,2.9µM*,
